Assay outcomes (PubChem BioAssay)
Only some compounds are listed: those with a hit (about 2.3% of all), similar ones and a draw of the others.
SENP8 block-1 – SENP8 (human) protease inhibition. Q96LD8. recombinant SENP8, Nedd8 substrate fluorescence. inhibition, % at 20 µM. 0.64% of 360,000 active; in the data active = inhibition mostly above about 40%, no sharp cut-off; inactive = mostly below about 27%
SENP8 block-2 – blocks the human protease SENP8. AID 2540. inhibition, % at 10 µM. purified SENP8, Z-RLRGG-aminoluciferin cleavage, luminescence. Q96LD8. 1.2% of 330,000 active; in the data active = inhibition above about 50%
SENP6 inh – SENP6 protease inhibition | Q9GZR1 | Recombinant SENP6 catalytic domain, aminoluciferin luminescence | inhibition, % at 10 µM | 1.8% of 330,000 active | AID 2599;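 active = inhibition above about 50% at the single tested dose, limit read from the data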;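 note: plate controls were DMSO wells with enzyme for no effect and DMSO wells lacking enzyme for full effect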
HSP90 inh – blocks HSP90-mediated luciferase refolding in reticulocyte lysate. 0.91% of 290,000 active. inhibition, % at 5.6 µM. Rabbit reticulocyte lysate, luciferase refolding luminescence, 3 h;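 active = inhibition above the screen-wide mean plus 3 SD, computed separately per campaign, cut at about 16% in these data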;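 note: 0% = DMSO wells and 100% = 60 µM geldanamycin wells; inhibitors lower the luminescence because luciferase stays unfolded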
LGR2 antag – blocks bursicon-induced cAMP signaling via Drosophila LGR2 | HEK293 LGR2, CRE-luciferase, bursicon-stimulated, 4 h | inhibition, % at 9.99 µM | 0.35% of 380,000 active | AID 720647;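 active = drop in luminescence signal, shown as inhibition above about 50% in the replicate tests, limit read from the data, passing the limit was not always enough; inconclusive = probably only some replicates passing the limit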;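 note: agonist challenge used bursicon conditioned medium at about half maximal strength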
SENP7 block – SENP7 protease inhibition; Q9BQF6; recombinant SENP7, Z-RLRGG-aminoluciferin luminescence, 40 min; inhibition, % at 5 µM; 1.5% of 330,000 active;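 active = inhibition above about 50% at the single test dose, limit read from the data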;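 note: plate controls were DMSO with enzyme for no effect and no enzyme buffer wells for full effect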
Target sequence (Q9BQF6 706-1050 limits assumed): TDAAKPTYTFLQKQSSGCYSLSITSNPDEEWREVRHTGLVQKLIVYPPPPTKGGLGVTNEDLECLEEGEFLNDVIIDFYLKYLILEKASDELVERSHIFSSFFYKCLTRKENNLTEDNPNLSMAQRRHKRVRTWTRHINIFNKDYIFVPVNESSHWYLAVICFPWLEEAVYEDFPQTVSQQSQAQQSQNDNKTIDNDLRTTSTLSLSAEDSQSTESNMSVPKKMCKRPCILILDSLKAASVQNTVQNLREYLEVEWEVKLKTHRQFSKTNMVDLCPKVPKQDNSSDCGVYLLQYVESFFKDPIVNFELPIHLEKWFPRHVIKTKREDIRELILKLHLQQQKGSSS
SENP8 conf – human SENP8 inhibition, confirmed | shares compounds with SENP7 block | Recombinant SENP8, Z-RLRGG-aminoluciferin luminescence, 60 min | inhibition, % at 12.5 µM | 40% of 6,200 active | AID 488912;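 active = mean inhibition across replicates above about 50%, limit read from the data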
SENP6 conf – confirmation of human SENP6 protease inhibitors. shares compounds with SENP7 block. recombinant SENP6, Z-RLRGG-aminoluciferin luminescence. 58% of 6,200 active. inhibition, % at 12.5 µM
SENP7 confirm – confirmation of human SENP7 protease inhibitors; recombinant SENP7, Z-RLRGG-aminoluciferin luminescence, 40 min; inhibition, % at 12.5 µM; shares compounds with SENP7 block; 69% of 6,200 active; AID 488917
Casp3 select – caspase-3 inhibition (SENP selectivity assay). 60% of 6,200 active. shares compounds with SENP7 block. inhibition, % at 12.5 µM. purified caspase-3, Z-DEVD-aminoluciferin luminescence, 60 min. AID 488918;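 active = mean inhibition above about 50%, limit read from the data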;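 note: plate controls were enzyme with DMSO for no effect and wells without caspase-3 for full effect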
SENP luc ctr – luminescence interference (SENP counter-screen); 39% of 6,200 active; inhibition, % at 12.5 µM; Pre-incubated SENP8/Z-RLRGG-aminoluciferin, luciferase luminescence interference; shares compounds with SENP7 block;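 active = mean inhibition above about 50% when retested at one dose, limit read from the data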;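 note: plate controls were DMSO wells with completed reaction for no effect and substrate without enzyme for full effect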
Numbers without * were called inactive; u = inconclusive; x = no result given.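 Rule for the calls, unless noted: active = mean inhibition above about 50% in the one-dose retest (limit read from the data); inactive = the rest.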

SMILES | SENP8 block-1 | SENP8 block-2 | SENP6 inh | HSP90 inh | LGR2 antag | SENP7 block | SENP8 conf | SENP6 conf | SENP7 confirm | Casp3 select | SENP luc ctr
C[C@@H]1CN([C@@H](C)CO)C(=O)Cc2cc(NC(=O)NC3CCCCC3)ccc2O[C@H]1CN(C)C(=O)Nc1ccccc1 | x | x | x | x | 5 | x | x | x | x | x | x
CC(=O)Nc1ccc(C(=O)OCc2ccccc2Br)cc1 | 13 | -13 | -8 | -1 | -30 | 5 | x | x | x | x | x
COc1ccc(-n2c(N)c(C(=O)NCC3CCCO3)c3nc4ccccc4nc32)c(OC)c1 (stereo not drawn) | -290 | 44 | 68* | 3 | -10 | 38 | -9 | 5 | 7 | 1 | -6
Cn1c(/N=C/c2c[nH]c3ccccc23)nc2ccccc21 | 17 | 94* | 95* | 2 | x | 93* | 96* | 97* | 103* | 94* | 20
Cc1ccnc(N/C=C/C(=O)c2ccc(Br)cc2)c1 | -202 | 87* | 88* | 9 | -12 | 96* | 26 | 40 | 60* | 54* | 18
COc1cc(/C=C(\C#N)c2nc3ccccc3s2)cc([N+](=O)[O-])c1O | 26 | 20 | 24 | 3 | 0 | 7 | x | x | x | x | x
CCS(=O)(=O)Nc1ccc2c(c1)C(=O)N(C)C[C@H](OC)[C@H](C)CN(C)[C@@H](C)CO2 | x | x | x | x | 17 | x | x | x | x | x | x
N/C(=N\OC(=O)c1cccs1)c1ccccc1 | 3 | 91* | -8 | -7 | -2 | 99* | 93* | 95* | 101* | 97* | 93*
CCCCc1cc(=O)oc2cc(C)cc(OCC(=O)Nc3ccccn3)c12 | -256 | 31 | 53* | 5 | -6 | 13 | 40 | 34 | 68* | 76* | 53*
O=C(O)c1ccc(CSc2nc3ccccc3o2)cc1 | 13 | 54* | 75* | 0 | x | 30 | 66* | 64* | 86* | 83* | 70*
COc1ccc2c3c([nH]c2c1)[C@H](CO)N(S(C)(=O)=O)CC31CCN(C(=O)CN(C)C)CC1 | x | x | x | x | -2 | x | x | x | x | x | x
Cc1ccc(NCc2ccco2)cc1C | -1 | -5 | 13 | -4 | -163 | 7 | x | x | x | x | x
Cc1c(-c2ccnc3cc(C(=O)O)nn23)cnn1C | -372 | -4 | 0 | 4 | -3 | -3 | x | x | x | x | x
O=C1/C(=C\c2ccco2)CCC/C1=C\c1ccco1 | -22 | 1 | -72 | 3 | -10 | 0 | x | x | x | x | x
O=C(Nc1ccc(N2CCCCC2)cc1)C(Cl)c1ccccc1 (stereo not drawn) | 12 | 34 | 61* | 0 | -29 | 54* | 14 | 15 | 15 | 28 | 26
Cc1nc(C)c(-c2csc(Nc3ncccc3C)n2)s1 | 5 | 61* | 67* | -3 | -36 | 59* | 52* | 60* | 86* | 50 | 25
O=C(Nc1ccccc1C(=O)O)c1cccc(C(=O)Nc2ccccc2C(=O)O)c1 | 6 | 71* | 80* | 1 | 10 | 10 | 87* | 86* | 98* | 88* | 70*
O=C(NC[C@H]1[C@@H](c2ccccc2)[C@@H](CO)N1Cc1ccccn1)NC1CCCC1 | x | x | x | x | -1 | x | x | x | x | x | x
NS(=O)(=O)c1ccc(N=Nc2ccc(O)c3ncccc23)cc1 | 35 | 18 | 11 | -1 | 7 | 6 | x | x | x | x | x
CNC(=O)C[C@@H]1CC[C@@H]2[C@@H](COc3ccc(NC(=O)Nc4ccc(C)cc4)cc3C(=O)N2C)O1 | x | x | x | x | -4 | x | x | x | x | x | x
O=C(Nc1ccc2c(c1)OCO2)OCc1ccccc1 | 15 | 38 | -22 | 1 | -80 | 60* | 52* | 51* | 82* | 53* | 34
Cn1nccc1C(=O)Nc1ccc(OC(=O)c2ccnn2C)cc1 | 10 | -9 | -28 | 1 | -5 | -4 | x | x | x | x | x
